The values below come from PubChem BioAssay (EPA / NIEHS).

The target in experiment [1] is human Mitogen-Activated Protein Kinase 1 (MAPK 1), MAPK1 (gene 5594) (UniProt P28482). Put plainly: NVS_ENZ_hMAPK1: NovaScreen (NVS) Enzymatic Assay for human Mitogen-Activated Protein Kinase 1 (MAPK 1) (AID 2283175). The procedure, abridged:
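Cell-free recombinant human MAPK1 enzymatic assay, fluorescence/electrophoretic mobility shift read at 1 h; loss of signal vs DMSO. Primary screen in duplicate at 25 uM; actives (e.g. ≥30% inhibition) run as concentration-response up to 50 uM.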

Experiment [2] addresses Mitogen-activated protein kinase 3 (Homo sapiens) (UniProt P27361). Put plainly: NVS_ENZ_hMAPK3: NovaScreen (NVS) Enzymatic Assay for human Mitogen-Activated Protein Kinase 3 (MAPK 3) (AID 2283177). Summed up:
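Chemicals were first tested in duplicate at 25 uM, with hits re-run as concentration series (max 50 uM). Recombinant enzyme activity, measured 1 h post-dose in a cell-free format, was read by fluorescence/mobility shift relative to DMSO.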

For experiment [3], the target named is human Esterase Plasma (ES), BCHE (gene 590) (UniProt P06276). Briefly: NVS_ENZ_hES: NovaScreen (NVS) Enzymatic Assay for human Esterase Plasma (ES) (AID 2283157). The procedure, abridged:
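Primary single-concentration screen at 25 uM in duplicate, then concentration-response to a 50 uM top dose. Human plasma esterase activity detected colorimetrically after 0.25 h incubation, with DMSO as baseline.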

Experiment [4] has as its target human Fibroblast Growth Factor Receptor 1 (FGFR1), FGFR1 (gene 2260) (UniProt P11362). Briefly: NVS_ENZ_hFGFR1: NovaScreen (NVS) Enzymatic Assay for human Fibroblast Growth Factor Receptor 1 (FGFR1) (AID 2283159). Summed up:
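Cell-free recombinant kinase with fluorescent substrate, product separated by electrophoretic mobility shift; read 1 hour after dosing, loss of signal relative to DMSO. Initial screen in duplicate at 25 uM, actives followed in concentration series.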

The target in experiment [5] is human IkappaB Kinase alpha (IKKa), CHUK (gene 1147) (UniProt O15111). Put plainly: NVS_ENZ_hIKKa: NovaScreen (NVS) Enzymatic Assay for human IkappaB Kinase alpha (IKKa) (AID 2283167). Summed up: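 Compounds first run in duplicate at 25 uM, those meeting threshold (e.g. 30% inhibition) retested to maximum 50 uM. Enzyme activity of recombinant IKKa measured by fluorescence with electrophoretic mobility shift separation, 1 hour post-dosing, DMSO baseline.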

Experiment [6] has as its target Collagenase 3 (Homo sapiens) (UniProt P45452). Put plainly: NVS_ENZ_hMMP13: NovaScreen (NVS) Enzymatic Assay for human Matrix Metalloproteinase-13 (MMP13) (AID 2283182). Summed up: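 Recombinant MMP13 cleaving fluorescent substrate, cell-free, measured 1 h after dosing. Primary duplicate screen at 25 uM; actives tested in concentration-response up to 50 uM; loss of signal relative to DMSO.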

In experiment [7] the target is human Matrix Metalloproteinase-2 (MMP2), MMP2 (gene 4313) (UniProt P08253). Put plainly: NVS_ENZ_hMMP2: NovaScreen (NVS) Enzymatic Assay for human Matrix Metalloproteinase-2 (MMP2) (AID 2283184). The procedure, abridged: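 Compounds first screened in duplicate at a single 25 uM, with actives followed up in concentration series. Recombinant human MMP2 cleaves a fluorogenic substrate; fluorescence taken at 1 h, inhibition fitted relative to DMSO.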

In experiment [8] the target is human Matrix Metalloproteinase-3 (MMP3), MMP3 (gene 4314) (UniProt P08254). Put plainly: NVS_ENZ_hMMP3: NovaScreen (NVS) Enzymatic Assay for human Matrix Metalloproteinase-3 (MMP3) (AID 2283185). Summed up: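 Fluorescent substrate turnover by recombinant MMP3 read after 1 h, signal loss scored against DMSO. Compounds first run in duplicate at 25 uM single dose, then actives confirmed by concentration series.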

Experiment [9] addresses Glycogen synthase kinase-3 beta (Homo sapiens) (UniProt P49841). Put plainly: NVS_ENZ_hGSK3b: NovaScreen (NVS) Enzymatic Assay for human Glycogen Synthase Kinase-3 beta (GSK3b) (AID 2283165). Summed up: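 Recombinant enzyme with specific fluorescent substrate, 1 h, product separated by electrophoretic mobility shift. Primary duplicate screen at 25 uM; actives (e.g. 30% inhibition) followed in singleton concentration-response to 50 uM. Signal loss fitted versus DMSO.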

In experiment [10] the target is human MET Proto-Oncogene, Receptor Tyrosine Kinase (MET), MET (gene 4233) (UniProt P08581). Briefly: NVS_ENZ_hMet: NovaScreen (NVS) Enzymatic Assay for human MET Proto-Oncogene, Receptor Tyrosine Kinase (MET) (AID 2283180). Summed up:
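Hits from a 25 uM duplicate screen were retested in concentration series up to 50 uM. Enzyme activity was measured by fluorescence after electrophoretic separation of product from substrate, 1 h after compound addition, relative to DMSO.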

Experiment [11] has as its target human Matrix Metalloproteinase-7 (MMP7), MMP7 (gene 4316) (UniProt P09237). Briefly: NVS_ENZ_hMMP7: NovaScreen (NVS) Enzymatic Assay for human Matrix Metalloproteinase-7 (MMP7) (AID 2283183). Summed up:
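Compounds first tested at 25 uM in duplicate, then at up to 50 uM in concentration series if active. Protease activity measured by fluorescence intensity 1 h after dosing, with fitting relative to DMSO.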

The target in experiment [12] is human Ephrin type-A Receptor 1 (EphA1), EPHA1 (gene 2041) (UniProt P21709). Briefly: NVS_ENZ_hEphA1: NovaScreen (NVS) Enzymatic Assay for human Ephrin type-A Receptor 1 (EphA1) (AID 2283158).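 Further: activity is signal loss versus DMSO meaning EphA1 kinase inhibition.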 The procedure, abridged: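 Recombinant kinase, fluorescent substrate, mobility-shift separation, fluorescence read at 1 h. Single-point duplicates at 25 uM; hits (e.g., ≥30% inhibition) run singleton concentration-response, max 50 uM. DMSO = negative control/baseline.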

Experiment [13] deals with human Matrix Metalloproteinase-1 (MMP1), MMP1 (gene 4312) (UniProt P03956). Briefly: NVS_ENZ_hMMP1: NovaScreen (NVS) Enzymatic Assay for human Matrix Metalloproteinase-1 (MMP1) (AID 2283181). The procedure, abridged: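 Cell-free fluorescent substrate assay of human MMP1, read after 1 h. A single 25 uM duplicate screen was followed by concentration series to a maximum of 50 uM for actives meeting threshold; inhibition analysed against DMSO baseline.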

Experiment [14] addresses human MAP Kinase-Activated Protein Kinase 2 (MAPKAPK2), MAPKAPK2 (gene 9261) (UniProt P49137). Put plainly: NVS_ENZ_hMAPKAPK2: NovaScreen (NVS) Enzymatic Assay for human MAP Kinase-Activated Protein Kinase 2 (MAPKAPK2) (AID 2283178). The procedure, abridged:
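Chemicals screened in duplicate at 25 uM, then to 50 uM top concentration in concentration-response, against recombinant human MAPKAPK2; substrate conversion read 1 hr post-dosing by fluorescence after electrophoretic mobility-shift separation, loss-of-signal relative to DMSO.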

Experiment [15] has as its target human Ephrin type-B Receptor 2 (EphB2), EPHB2 (gene 2048) (UniProt P29323). Put plainly: NVS_ENZ_hEphB2: NovaScreen (NVS) Enzymatic Assay for human Ephrin type-B Receptor 2 (EphB2) (AID 2283156). The procedure, abridged:
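Compounds were first tested in duplicate at 25 uM, with hits rerun singly in concentration series up to 50 uM. Enzyme activity on fluorescent substrate was read at 1 h by mobility-shift separation, scored as signal loss relative to DMSO.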

“And” between values parts separate entries of the source, which are not always exact repeats. Identical values can stand only once. Inconclusive results are not listed. Some compounds were tested as several samples or in several runs, with calls that do not always agree. The source made the active and inactive calls. How the source made its calls: active means hit-call score of the fitted dose curve at least 0.9, where 1 is the maximum; inconclusive means response in the unintended direction; inactive means score below 0.9.

Chain of Mitogen-activated protein kinase 3 (Homo sapiens) (P27361 whole entry, looked up): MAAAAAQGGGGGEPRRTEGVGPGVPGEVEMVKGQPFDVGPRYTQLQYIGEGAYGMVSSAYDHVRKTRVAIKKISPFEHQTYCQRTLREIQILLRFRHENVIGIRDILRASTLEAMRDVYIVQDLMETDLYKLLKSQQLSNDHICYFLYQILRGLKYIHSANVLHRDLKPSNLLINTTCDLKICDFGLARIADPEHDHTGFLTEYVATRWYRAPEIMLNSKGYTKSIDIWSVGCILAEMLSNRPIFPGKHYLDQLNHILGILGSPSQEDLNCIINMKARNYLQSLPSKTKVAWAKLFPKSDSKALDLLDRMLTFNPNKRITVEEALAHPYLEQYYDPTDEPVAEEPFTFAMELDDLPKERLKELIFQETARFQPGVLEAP
Chain of human Fibroblast Growth Factor Receptor 1 (FGFR1), FGFR1 (gene 2260) (P11362 whole entry, looked up): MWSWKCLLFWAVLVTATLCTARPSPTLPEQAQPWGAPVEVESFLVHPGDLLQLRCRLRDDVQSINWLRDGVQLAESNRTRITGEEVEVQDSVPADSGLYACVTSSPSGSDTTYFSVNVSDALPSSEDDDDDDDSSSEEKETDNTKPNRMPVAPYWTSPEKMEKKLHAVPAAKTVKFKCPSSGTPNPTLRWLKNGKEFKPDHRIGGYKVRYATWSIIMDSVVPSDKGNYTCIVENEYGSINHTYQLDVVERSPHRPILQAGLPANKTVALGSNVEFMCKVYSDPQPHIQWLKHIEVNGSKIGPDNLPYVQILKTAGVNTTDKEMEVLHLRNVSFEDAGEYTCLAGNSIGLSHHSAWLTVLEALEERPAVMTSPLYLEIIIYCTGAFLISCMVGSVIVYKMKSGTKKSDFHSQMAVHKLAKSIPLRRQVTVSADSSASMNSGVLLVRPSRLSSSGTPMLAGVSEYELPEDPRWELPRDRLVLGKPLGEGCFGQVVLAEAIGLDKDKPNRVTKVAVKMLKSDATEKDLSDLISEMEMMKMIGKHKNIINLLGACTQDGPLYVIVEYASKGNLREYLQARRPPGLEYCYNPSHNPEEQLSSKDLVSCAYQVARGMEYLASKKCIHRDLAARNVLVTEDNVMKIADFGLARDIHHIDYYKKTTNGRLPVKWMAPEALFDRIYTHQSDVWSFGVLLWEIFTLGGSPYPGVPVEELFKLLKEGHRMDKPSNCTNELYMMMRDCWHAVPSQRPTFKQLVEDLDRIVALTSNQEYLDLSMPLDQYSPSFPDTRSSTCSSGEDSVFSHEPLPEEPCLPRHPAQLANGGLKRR
Chain of human MET Proto-Oncogene, Receptor Tyrosine Kinase (MET), MET (gene 4233) (P08581 whole entry, looked up): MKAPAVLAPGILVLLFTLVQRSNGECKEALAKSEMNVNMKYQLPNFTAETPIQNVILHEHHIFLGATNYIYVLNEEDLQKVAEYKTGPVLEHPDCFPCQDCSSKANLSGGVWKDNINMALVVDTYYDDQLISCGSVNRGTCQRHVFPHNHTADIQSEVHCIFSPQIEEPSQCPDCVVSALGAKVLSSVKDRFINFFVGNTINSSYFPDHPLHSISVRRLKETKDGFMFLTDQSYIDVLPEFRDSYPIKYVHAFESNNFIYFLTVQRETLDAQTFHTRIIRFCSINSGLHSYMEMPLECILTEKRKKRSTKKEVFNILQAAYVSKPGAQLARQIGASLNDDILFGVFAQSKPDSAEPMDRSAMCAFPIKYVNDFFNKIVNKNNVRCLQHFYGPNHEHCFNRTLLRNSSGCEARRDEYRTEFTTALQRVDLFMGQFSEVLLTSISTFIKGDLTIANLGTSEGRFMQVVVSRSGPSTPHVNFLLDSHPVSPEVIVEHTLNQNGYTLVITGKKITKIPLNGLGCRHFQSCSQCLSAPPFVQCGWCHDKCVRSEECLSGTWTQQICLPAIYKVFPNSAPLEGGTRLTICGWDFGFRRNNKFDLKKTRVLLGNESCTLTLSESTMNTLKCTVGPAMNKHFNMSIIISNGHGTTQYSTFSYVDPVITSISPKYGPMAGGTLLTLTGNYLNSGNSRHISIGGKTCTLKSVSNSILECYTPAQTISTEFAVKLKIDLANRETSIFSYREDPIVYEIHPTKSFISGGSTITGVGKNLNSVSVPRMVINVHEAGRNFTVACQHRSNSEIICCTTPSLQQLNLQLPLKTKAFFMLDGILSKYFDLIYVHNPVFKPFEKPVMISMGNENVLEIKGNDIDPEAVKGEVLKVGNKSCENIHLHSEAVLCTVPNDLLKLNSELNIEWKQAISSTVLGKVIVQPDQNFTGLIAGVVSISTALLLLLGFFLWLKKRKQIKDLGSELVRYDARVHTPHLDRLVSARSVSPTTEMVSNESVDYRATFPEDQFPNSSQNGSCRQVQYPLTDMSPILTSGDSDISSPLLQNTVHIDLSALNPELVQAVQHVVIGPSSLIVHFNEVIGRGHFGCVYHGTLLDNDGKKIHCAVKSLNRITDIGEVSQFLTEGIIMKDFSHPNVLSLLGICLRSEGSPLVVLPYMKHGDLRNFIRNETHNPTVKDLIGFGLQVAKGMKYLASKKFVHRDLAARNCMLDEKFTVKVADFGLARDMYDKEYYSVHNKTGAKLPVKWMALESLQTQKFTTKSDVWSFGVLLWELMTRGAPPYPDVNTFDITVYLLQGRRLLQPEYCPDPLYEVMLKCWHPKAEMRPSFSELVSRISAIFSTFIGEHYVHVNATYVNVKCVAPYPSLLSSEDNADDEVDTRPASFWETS
Chain of human Matrix Metalloproteinase-7 (MMP7), MMP7 (gene 4316) (P09237 whole entry, looked up): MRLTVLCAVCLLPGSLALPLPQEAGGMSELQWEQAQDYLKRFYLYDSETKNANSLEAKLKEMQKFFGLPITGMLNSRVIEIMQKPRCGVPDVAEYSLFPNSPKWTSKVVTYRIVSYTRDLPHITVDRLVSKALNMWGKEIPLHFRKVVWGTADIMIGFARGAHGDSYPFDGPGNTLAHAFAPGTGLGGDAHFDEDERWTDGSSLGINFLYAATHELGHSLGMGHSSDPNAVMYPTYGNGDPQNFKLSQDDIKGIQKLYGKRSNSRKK
Chain of Glycogen synthase kinase-3 beta (Homo sapiens) (P49841 whole entry, looked up): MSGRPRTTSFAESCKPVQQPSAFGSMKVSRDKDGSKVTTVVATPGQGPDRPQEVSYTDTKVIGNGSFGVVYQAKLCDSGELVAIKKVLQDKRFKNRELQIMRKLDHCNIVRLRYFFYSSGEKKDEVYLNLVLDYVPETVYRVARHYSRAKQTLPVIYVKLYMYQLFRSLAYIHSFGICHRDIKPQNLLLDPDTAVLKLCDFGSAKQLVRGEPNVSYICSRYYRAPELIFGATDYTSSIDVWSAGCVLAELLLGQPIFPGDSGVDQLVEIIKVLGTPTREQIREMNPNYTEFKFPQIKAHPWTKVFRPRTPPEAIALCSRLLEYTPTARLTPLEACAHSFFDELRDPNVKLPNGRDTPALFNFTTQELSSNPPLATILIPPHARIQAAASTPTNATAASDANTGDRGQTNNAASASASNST
Chain of human Esterase Plasma (ES), BCHE (gene 590) (P06276 whole entry, looked up): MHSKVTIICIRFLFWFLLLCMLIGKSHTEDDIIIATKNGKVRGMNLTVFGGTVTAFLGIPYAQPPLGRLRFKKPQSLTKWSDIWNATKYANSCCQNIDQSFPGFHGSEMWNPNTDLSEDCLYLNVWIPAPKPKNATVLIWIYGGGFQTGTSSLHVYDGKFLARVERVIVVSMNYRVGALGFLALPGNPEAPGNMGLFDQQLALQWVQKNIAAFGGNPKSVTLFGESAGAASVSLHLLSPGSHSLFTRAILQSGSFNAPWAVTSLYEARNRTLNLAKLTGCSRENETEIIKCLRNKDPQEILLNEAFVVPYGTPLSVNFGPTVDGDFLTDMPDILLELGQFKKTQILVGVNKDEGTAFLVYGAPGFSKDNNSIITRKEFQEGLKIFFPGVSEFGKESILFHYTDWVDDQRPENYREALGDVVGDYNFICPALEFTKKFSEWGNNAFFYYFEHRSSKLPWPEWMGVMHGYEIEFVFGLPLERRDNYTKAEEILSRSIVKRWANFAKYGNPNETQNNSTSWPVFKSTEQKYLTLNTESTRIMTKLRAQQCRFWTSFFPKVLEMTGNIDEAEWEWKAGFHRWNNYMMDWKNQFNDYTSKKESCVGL
Chain of human Matrix Metalloproteinase-3 (MMP3), MMP3 (gene 4314) (P08254 whole entry, looked up): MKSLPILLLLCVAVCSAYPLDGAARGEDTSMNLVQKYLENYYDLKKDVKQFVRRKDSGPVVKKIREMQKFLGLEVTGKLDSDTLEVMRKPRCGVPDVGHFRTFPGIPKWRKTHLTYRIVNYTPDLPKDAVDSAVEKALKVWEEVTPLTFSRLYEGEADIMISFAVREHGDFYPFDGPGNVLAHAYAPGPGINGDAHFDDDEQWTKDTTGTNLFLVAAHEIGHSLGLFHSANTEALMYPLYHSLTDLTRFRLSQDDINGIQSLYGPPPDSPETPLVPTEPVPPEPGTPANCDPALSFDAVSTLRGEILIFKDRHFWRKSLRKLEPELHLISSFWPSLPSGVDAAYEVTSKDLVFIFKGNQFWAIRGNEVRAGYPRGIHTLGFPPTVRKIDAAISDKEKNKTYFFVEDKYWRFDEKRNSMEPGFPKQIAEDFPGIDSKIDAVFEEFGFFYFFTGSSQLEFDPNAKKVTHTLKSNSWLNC
Chain of human Mitogen-Activated Protein Kinase 1 (MAPK 1), MAPK1 (gene 5594) (P28482 whole entry, looked up): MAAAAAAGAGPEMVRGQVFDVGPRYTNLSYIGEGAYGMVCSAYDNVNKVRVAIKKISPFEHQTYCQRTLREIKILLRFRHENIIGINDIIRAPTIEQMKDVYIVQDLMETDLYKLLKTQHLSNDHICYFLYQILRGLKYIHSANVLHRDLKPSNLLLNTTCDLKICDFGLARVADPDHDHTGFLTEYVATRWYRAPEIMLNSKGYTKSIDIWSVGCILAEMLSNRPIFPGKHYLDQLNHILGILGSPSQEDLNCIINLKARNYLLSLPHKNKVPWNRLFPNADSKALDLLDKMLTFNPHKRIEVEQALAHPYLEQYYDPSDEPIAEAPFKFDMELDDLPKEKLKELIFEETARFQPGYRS

As for `C=CCC1=C(C)[C@@H](OC(=O)[C@@H]2[C@@H](C=C(C)C)C2(C)C)CC1=O`, the compound was called inactive in [1] and in [2].
In the case of `CCOC(=O)C(Cl)Cc1cc(-n2nc(C)n(C(F)F)c2=O)c(F)cc1Cl` (stereo unspecified), the compound was called inactive in [3] and in experiment [4].
In the case of `CCCCOC(=O)c1ccccc1C(=O)OCCCC`, in experiment [3], the AC50 was 11 µM (active) and the compound was called inactive.
For the compound `CO/C=C(/C(=O)OC)c1ccccc1Oc1cc(Oc2ccccc2C#N)ncn1`, the concentration at half-maximal activity (AC50) in [3] was 26.3 µM (active) and 26.4 µM (active) and 10 µM (active). For the same compound, the call in experiment [4], in experiment [5], in experiment [6], in experiment [7] and in experiment [8] was inactive.
Take `COc1nc(C)nc(NC(=O)NS(=O)(=O)c2ccccc2Cl)n1`: the compound was classed as inactive in experiment [9].
Regarding `COc1nc(C)nc(NC(=O)NS(=O)(=O)c2ccccc2CCC(F)(F)F)n1`, the outcome in [10] and in [11] was inactive.
With `COc1cnc(OC)n2nc(NS(=O)(=O)c3c(OCC(F)F)cccc3C(F)(F)F)nc12`, the compound was classed as inactive in experiment [12] and in experiment [2].
As to `Cc1ccc(-c2c(Cl)nc(C#N)n2S(=O)(=O)N(C)C)cc1`, the call in experiment [12] was inactive. Besides, the AC50 in experiment [9] was 18.2 µM (active).
Take `N#Cc1nn(-c2c(Cl)cc(C(F)(F)F)cc2Cl)c(N)c1S(=O)C(F)(F)F` (stereo unspecified): the call in experiment [4] and in experiment [8] was inactive.
`C=CCC1=C(C)C(OC(=O)C2C(C=C(C)C)C2(C)C)CC1=O` (stereo unspecified): in [13], the AC50 is 8.92 µM (active).
On to `CNC(=S)S`, for which the outcome in experiment [9], in experiment [5], in [2], in [14], in experiment [10] and in [11] was inactive. The compound was classed as inactive in [8].
Turning to `COP(N)(=O)SC` (stereo unspecified), in experiment [15], the outcome was inactive.
Regarding `CC1=C(C(=O)Nc2ccccc2)SCCO1`, the AC50 in experiment [3] was 23.6 µM (active).

As usually defined, the AC50 is the concentration at which the activity in the assay is half-maximal.
